# Screens as filed in PubChem BioAssay.
# In the library only some 6.5% were active in any assay of this set; here they are far more common.
# Lassa entry inh – blocks Lassa virus binding to or entry into cells | Lassa virus pseudotype entry inhibition, cell reporter | Potency, µM (titrated, usually from 37.9 µM), for inactives: at the top dose activity change, negative = inhibition, most hits filed as inhibitors | hit rate 1.2% among 300,000 | AID 540256; calls by dose curve; tested in HEK293 cells; further: potency means the concentration at half of the fitted maximal effect; nearly all actives have a fitted effect of over 50% in size
# Vaccinia Venus – vaccinia inhibition (Venus reporter). Vaccinia virus Venus reporter expression, fluorescence. Potency, µM (highest dose often 36.5 µM), without a hit: at the highest dose activity change, negative = inhibition, actives largely listed as inhibitors. hit rate 0.46% among 330,000. AID 720580; calls by dose curve; tested in A549 cells; further: potency means the concentration at half of the fitted maximal effect; nearly all actives have a fitted effect of over 30% in size
# HCMV antiviral – inhibitors of human cytomegalovirus; HFF cells, HCMV-luciferase reporter, 72 h; active compounds read low; activity change, negative = inhibition, % at 57.5 µM; hit rate 4.5% among 410,000; AID 1259415; in the data active means activity change below about -60%; inconclusive means no clear call, values can overlap the other calls; inactive means above about -39%
#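 Inhibition of viral replication was scored as loss of reporter luminescence in HFFs infected with HCMV-luciferase (MOI 1 PFU/cell) for 72 h; compounds tested at 2 doses, normalized to buffer and Salinomycin controls.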
# Vaccinia mCherry – inhibitors of vaccinia virus infection (mCherry reporter signal). Potency, µM (series often up to 36.5 µM), without a hit: at the top dose activity change, negative = inhibition, usual class: inhibitors. AID 720579. hit rate 0.63% among 310,000. Vaccinia virus mCherry reporter infection, fluorescence; calls by dose curve; tested in A549 cells; further: potency means the concentration at half of the fitted maximal effect; nearly all actives have a fitted effect of over 35% in size
# FMDV inh – blocks foot and mouth disease virus; FMDV antiviral cell-based qHTS; Potency, µM (highest dose often 57.9 µM), inactives show at the top dose activity change, negative = inhibition, actives largely listed as inhibitors; hit rate 1.2% among 410,000; calls by dose curve; tested in HEK293T cells; further: read-out not given here; potency means the concentration at half of the fitted maximal effect; nearly all actives have a fitted effect of over 45% in size
# MARV entry inh – Marburg virus entry inhibition; hit rate 1.8% among 300,000; Marburg virus pseudotyped entry inhibition, cell reporter; AID 540276; Potency, µM (highest dose often 37.8 µM), for inactives: at the top dose activity change, negative = inhibition, hits mostly inhibitors; calls by dose curve; tested in HEK293 cells; further: potency means the concentration at half of the fitted maximal effect
# Starred values were filed as active, the others as inactive; i = inactive; ? = inconclusive; . = no result shown; ! = not confirmed by another sample; [ ] = dose if it differs, or a comment. On the % scale 0 is the no-effect control and ±100 the full control effect.
SMILES,Lassa entry inh,Vaccinia Venus,HCMV antiviral,Vaccinia mCherry,FMDV inh,MARV entry inh
COc1ccc2cc(Br)ccc2c1CC(=O)N(C)C,.,-7%,-11,-6%,-12%,-3%[46.1 µM]
CCOC(=O)c1c(C)[nH]c(C(=O)NNC(=O)c2ccccc2F)c1C,?,-14%,97,-3%,30%,-24%
CCOC(=O)C(=CNc1ccc(NC2=NCC(C)S2)cc1)C(=O)OCC (stereo not given),?,?,-66*,?,-14%,?
CC1(C)CC(N=c2cc(-c3ccccc3)oc3ccc(Cl)cc23)CC(C)(C)N1,?,?,-99*,?,6%,?
CCOc1ccc(NC(=O)c2cc(S(=O)(=O)N3CCCCC3)c[nH]2)cc1,-13%[46.1 µM],-9%,-65*!,?,18%,.
COC(=O)C1CCCCN1Cc1ccc2c(c1)CN(C1CCSCC1)CCO2 (stereo not given),.,-6%,.,-6%,-5%,.
COc1ccc(CN2CCOc3ccc(CN4CCN(CCO)CC4)cc3C2)c2ccccc12,.,-12%,.,-20%,-7%,.
Cc1ccc(C(=O)Nc2nc(-c3ccccn3)cs2)cc1S(=O)(=O)N1CCOCC1,.,.,-97*,.,?,.
CCOc1cccc(=NC2CCCCC2)c2c(C)n(C)c(C)c12,-25%,?,-110*,20µM*,11µM*,?
COc1ccc(Sc2nnc(Cc3ccccc3)c3ccccc23)cc1,-32%[14.3 µM],-20%,-89*,-6%,?,?
Cc1cccc2sc(NNC(=O)c3ccc(S(=O)(=O)N4CCCC(C)C4)cc3)nc12 (stereo not given),?,?,-72*,?,10µM*,?
O=[N+]([O-])c1ccc(-c2cnc(SC(c3ccccc3)c3ccccc3)[nH]2)cc1,3.5µM*,?,?,?,?,?
Clc1ccccc1-c1cc(NCc2cccnc2)ncn1,.,-4%,.,-2%,22%,.
C=CCN(C(=O)CCC(=O)O)[C@H]1CC(=O)N(c2ccc(OCCC)cc2)C1=O,.,.,.,.,.,-1%
CCn1c(COc2ccc(=O)n(-c3ccccc3)n2)nnc1SCc1cccc(OC)c1,8%,.,-1,.,1%,6%
CCOP(=O)(OCC)C(CC)N1CCOCC1 (stereo not given),22%,3%,-25,.,-10%,21%[46.1 µM]
CSc1cccc(NC(=S)N2CCCN(Cc3ccc(F)cc3)C2)c1,?,-25%,0,-8%,-3%,6.3µM*
CC(=O)OC1CC[C@]2(C)C(CCC3C2CC[C@]2(C)C(C4=CC(=O)OC4)C(OC(C)=O)CC32O)C1 (stereo not given in full),.,1.1µM*,.,1µM*,?,.
COc1cc(CNCc2cc3cc(C)ccc3nc2-c2ccc(F)cc2)cc(OC)c1OC,.,2%,.,-5%,8%,.
Nc1nc(=S)c2[nH]cnc2[nH]1,.,?,-86*,?,-10%,.
O=C(COc1ccc(C(=O)O)cc1)Nc1cccc(C(F)(F)F)c1,-4%[46.1 µM],-4%,-22,i,0%,-17%[46.1 µM]
Cc1ccccc1N1CCN(C2CCCN(C(=O)c3ccccn3)C2)CC1 (stereo not given),?,-13%,-1,-19%,7%,?
N[C@H](Cn1ccc(=O)n(Cc2ccccc2C(=O)O)c1=O)C(=O)O,.,.,.,.,3%,.
CCOC(=O)N1CCC(NC(=O)c2c(C)nn(-c3cccc(C)c3)c2-n2cccc2)CC1,?,-9%,0,-11%,-26%,.
CCCN(C(=O)c1sc2nc3n(c(=O)c2c1C)CCCC3)c1ccccc1C,14%[46.1 µM],14%,-102*,?,-23%,.
SMILES,Lassa entry inh,Vaccinia Venus,HCMV antiviral,Vaccinia mCherry,FMDV inh,MARV entry inh
O=C1NC(=O)C(=Cc2ccc(Sc3ccccc3)o2)C(=O)N1,10%,-2%[7.34 µM],124,-28%[7.34 µM],22µM*,2%[46.1 µM]
COc1ccc(N2CCN(Cc3nc(N)nc(Nc4ccccc4OC)n3)CC2)cc1,?,.,-2,.,-18%,18µM*
CCN(CC)S(=O)(=O)c1cc(NC(=O)Cn2ncc(Cl)c(Cl)c2=O)ccc1C,.,?,-79*,?,-93%,.
CNS(=O)(=O)c1cc(-c2nnc(Nc3ccc(NC(C)=O)cc3)c3ccccc23)ccc1C,-4%,-1%,-66*,-6%,51%,?
COc1ccc(CCNC(=O)c2cccc(S(=O)(=O)N3CCCC3)c2)cc1OC,.,.,-11,.,-23%,.
COc1ccc(OC)c(NC(=O)c2nc(S(=O)(=O)Cc3ccccc3)ncc2Cl)c1,?,-8%,-99*,-1%,7.1µM*,?
COc1ccccc1CCNC(=O)C(=O)NCC1OCCCN1S(=O)(=O)c1cc(C)ccc1C (stereo not given),-17%,-18%,-18,-9%,?,?
CCOC(=O)c1nc(NNC(=O)c2ccc([N+](=O)[O-])cc2)sc1C,?,?,-97*,?,-2%,8.9µM*
O=C(NCc1cccc(Cl)c1)c1cnc(N2CCOCC2)c2ccccc12,-21%[46.1 µM],-12%,5,-9%,-8%,.
CN1CCN(C(=S)c2ccc(OCC(=O)Nc3cccc(C(F)(F)F)c3)cc2)CC1,?,?,-63*,-19%[1.46 µM],20µM*,?
CC1CCN(S(=O)(=O)c2cc(C(=O)N3CCN(c4ccccc4)CC3)ccc2Br)CC1,.,?,-76*,-26%,-19%,.
CCCCn1ccnc1C(=O)c1cc(S(=O)(=O)N2CCOCC2)ccc1C,-21%,.,-66*,.,-12%,?
Cc1ccc2nc(/C(C#N)=C/c3ccc(O)c(O)c3)[nH]c2c1,?,35%,90,5.6µM*,1%,?
CCCCCCCCCCCCCCCCn1cc[n+](C)c1,-28%,?,-96*,?,32µM*,?
Cc1ccc[n+](CC(=O)c2ccc(Br)cc2)c1,.,.,48,.,-23%,.
O=C(CSc1nncn2c1cc1occc12)Nc1ccccc1C(F)(F)F,0%[46.1 µM],-6%,?,-2%,-28%,.
COc1ccc(S(=O)(=O)NCc2ccc3c(c2)CCN3C(=O)c2ccc(C)cc2)cc1Cl,?,-17%,-26,-22%,-15%,.
COc1ccc2[nH]cc(CCNC(=O)Cc3ccc(F)cc3)c2c1,.,.,6,.,-5%,.
CNc1ccc(C(=O)CC(O)CCC(C)C2OC(=O)CC(O)CC(=O)CC(O)CC(O)CC(O)CC(O)CC3(O)CC(O)C(C(=O)OC)C(CC(O[C@@H]4O[C@H](C)[C@@H](O)[C@H](N)[C@@H]4O)/C=C/C=C/C=C/C=C/C=C/C=C/C=C/C2C)O3)cc1 (stereo not given in full),.,-12%,.,-17%,11%,.
C/C(=N\NC(=O)COc1ccc(C(C)(C)C)cc1)c1ccc(-n2ccnc2)cc1,?,?,48,?,?,8%
O=C(N/N=C/c1sc(N2CCOCC2)nc1-c1ccccc1)c1ccccc1O,1.3µM*,?,-20,?,-2%,7.9µM*
O=C(Cc1n[nH]c(=O)c2ccccc12)OCC(=O)c1ccc2c(c1)OCCO2,?,.,-87*,.,1%,?
COc1ccc(CC(=O)Nc2cc(Cl)ccc2N2CCCC2)cc1,-15%,-11%,-63*,-21%,-9%,?
